Experimental data as given in PubChem BioAssay (NCATS).
Results filed as inconclusive are left out. Active and inactive are the calls of the source. The call rests on the fitted dose curve; in most records, active means well fitted cell-killing curve with a large enough effect; inconclusive means small, poorly fitted or top-dose-only effect, or effect the other way; inactive means no such curve, though single readings can be large or run the other way. Residues, ends and D or L forms follow the SMILES beside them. *: point of attachment. Cbz = O=C(OCc1ccccc1)*

assay: qHTS of pediatric cancer cell lines to identify multiple opportunities for drug repurposing: Confirmatory screen for NB1643 cells (AID 1347109); conditions: NB1643 neuroblastoma cell viability; series mostly up to 45.9 µM; further: nearly all actives have a fitted effect of over 45% in size
Text: Drug repurposing or repositioning has been offered as a strategy for drug development in oncology programs. This approach has special potential for childhood cancers and other rare or orphan diseases, where the expected return on new drug development has been a disincentive to pharmaceuticals.
In this project we exploit the poly-pharmacology of drugs to discover new indications via phenotypic screening of a panel of 19 well-characterized cell lines derived from solid tumors seen in children and adolescents. The goal is to identify approved drugs with previously unrecognized anticancer properties that has the potential to reveal new mechanisms and biological processes involved in carcinogenesis or drug resistance. We employed a titration-based paradigm (quantitative high-throughput screening or qHTS), where all compounds were tested at multiple concentrations for their effect on cell viability. Concentration-response curves (CRCs) were derived directly from the primary screen, and both potency and efficacy values were used to identify compounds with robust bioactivity profiles. We screened the NIH Chemical Genomics Center (NCGC) Pharmaceutical Collection (NPC) and Mechanism Interrogation Plate (MIPE) small molecule collections of approved and investigational compounds against these cell lines; and measured metabolically active cells after 48 hours of compound treatment as a proxy for cell viability.
Assay Submitter: Nathalia J. Martinez, National Center for Advancing Translational Sciences, National Institutes of Health, Rockville, MD, USA; email: natalia.martinez@nih.gov
[1] Shen, M et al. Quantitative high-throughput phenotypic screening of pediatric cancer cell lines identifies multiple opportunities for drug repurposing. Oncotarget 2017 Dec 19;9(4):4758-4772. PMID 29435139.
The cells were obtained from University of North Carolina (UNC), Pediatric Preclinical Testing Program (PPT), and Coriell Institute (CI).
qHTS cell viability assay:
Cells were assayed in growth media at a density of 500-1,000 cells/well. Five microliters of cells were dispensed into 1,536-well, white, solid-bottom, TC-treated plates (Greiner Bio One) using a multidrop dispenser and incubated at 37 degrees C, 5% CO2, under a humidified atmosphere for 5 hours. Twenty-three nanoliters of compounds and controls (neutral control DMSO or positive control bortezomib at final concentration of 2.3 µM) were subsequently transferred by Kalypsys pintool. For primary screens, the MIPE collection was tested at 11-point dilutions (final concentrations range from 0.78 nM to 46 µM) and the NPC collection at 8-point dilutions (final concentrations range from 0.59 nM to 46 µM). Compounds tested in follow-up screens were assayed at 11-point dilutions. Cells were incubated for 48 hours, followed by addition of 3 µL of CellTiter-Glo (Promega). After a 15 min incubation at room temperature, samples were analyzed for luminescence intensity using a ViewLux High-throughput CCD imager equipped with clear filters.
Potency means the concentration at half of the fitted maximal effect.

Compound	Potency
COC(=O)C1C2CC3c4[nH]c5cc(OC)ccc5c4CCN3CC2CC(OC(=O)c2cc(OC)c(OC)c(OC)c2)C1OC (stereo not given)	5220 nM (active)
CC(C)C[C@H](NC(=O)CNC(=O)c1cc(Cl)ccc1Cl)B1OC(=O)CC(CC(=O)O)(C(=O)O)O1 (stereo not given in full)	261 nM (active)
CCN(CC)Cc1ccc2cc(COC(=O)Nc3ccc(C(=O)NO)cc3)ccc2c1	inactive
COc1cc(O)c2c(c1)C1OC1C[C@H](O)[C@H](O)C(=O)C=CC[C@H](C)OC2=O (stereo not given in full)	4650 nM (active)
COc1cc(C[C@@H](CO)[C@H](CO)Cc2ccc(O)c(OC)c2)ccc1O	inactive
Cc1[nH]c(C=C2C(=O)Nc3ccccc32)c(C)c1CCC(=O)O	inactive
O=C(C=CC#Cc1cccc(NS(=O)(=O)c2ccccc2)c1)NO	2330 nM (active)
NS(=O)(=O)OC[C@@H]1C[C@@H](n2ccc3c(N[C@H]4CCc5ccccc54)ncnc32)C[C@H]1O	inactive
N#CNC(=NCCCCCCOc1ccc(Cl)cc1)Nc1ccncc1	14.7 nM (active)
CC(=O)SCC(Cc1ccccc1)C(=O)NCC(=O)OCc1ccccc1 (stereo not given)	inactive
O=C1NC(=O)C(=Cc2ccc3nccc(-c4ccncc4)c3c2)S1	6570 nM (active)
CNC(=O)c1ccc(Nc2cc(Nc3ccccc3S(=O)(=O)C(C)C)c3cc[nH]c3n2)nc1	1470 nM (active)
COc1ccc2c(c1OC)C(=O)OC2[C@H]1c2c(cc3c(c2OC)OCO3)CCN1C (stereo not given in full)	inactive
COc1cccc2c1C(=O)c1c(O)c3c(c(O)c1C2=O)C[C@@](O)(C(=O)CO)C[C@@H]3O[C@H]1C[C@H](N)[C@H](OC2CCCCO2)[C@H](C)O1 (stereo not given in full)	1650 nM (active)
CC[C@@]1([C@@H]2O[C@@H]([C@H]3O[C@@](O)(CO)[C@H](C)C[C@H]3C)C[C@H]2C)CC[C@H]([C@]2(C)CC[C@]3(C[C@H](O)[C@@H](C)[C@@H]([C@@H](C)[C@@H](OC)[C@H](C)C(=O)O)O3)O2)O1	362 nM (active)
CCC(C(=O)O)C1CCC(C)C(C(C)C(O)C(C)C(=O)C(CC)C2OC3(C=CC(O)[C@@]4(CC[C@](C)(C5CC[C@@](O)(CC)C(C)O5)O4)O3)C(C)CC2C)O1 (stereo not given in full)	1170 nM (active)
Nc1nc2c(c(=O)[nH]1)N(C=O)[C@H](CNc1ccc(C(=O)N[C@@H](CCC(=O)O)C(=O)O)cc1)CN2	inactive
Cn1cc(-c2cnn3c(N)c(Br)c([C@H]4CCCNC4)nc23)cn1	1850 nM (active)
O=S(=O)(O)CCSSCCS(=O)(=O)O	inactive
C=Cc1c(C)c2cc3nc(cc4[nH]c(cc5nc(cc1[nH]2)C(C)=C5CCC(=O)O)c(CCC(=O)OC)c4C)[C@@]1(C)C3=CC=C(C(=O)OC)[C@H]1C(=O)OC	inactive

Compound	Potency
C=C1C(=CC=C2CCC[C@]3(C)[C@@H]([C@H](C)CCCC(C)(C)O)CC[C@@H]23)C[C@@H](O)C[C@@H]1O	inactive
Cn1c(Nc2ccc(C(F)(F)F)cc2)nc2cc(Oc3ccnc(-c4ncc(C(F)(F)F)[nH]4)c3)ccc21	20800 nM (active)
CC(C)(N)c1ccc(-c2nc3ccccc3nc2-c2ccccc2)cc1	26100 nM (active)
C#CCC(Cc1cnc2nc(N)nc(N)c2n1)c1ccc(C(=O)N[C@@H](CCC(=O)O)C(=O)O)cc1 (stereo not given in full)	inactive
Nc1ncn([C@@H]2O[C@H](CO)[C@@H](O)[C@@H]2O)c(=O)n1	16500 nM (active)
CC(C)C[C@@H](C=O)NC(=O)[C@H](CC(C)C)NC(=O)[C@H](CC(C)C)NC(=O)OCc1ccccc1 (Cbz-Leu-Leu-Leu-aldehyde)	1170 nM (active)
CN[C@H]1[C@@H](O)[C@@H]2O[C@@H]3O[C@H](C)CC(=O)[C@]3(O)O[C@@H]2[C@@H](NC)[C@H]1O	inactive
COc1cc(C=CC(=O)CC(=O)C=Cc2ccc(O)c(OC)c2)ccc1O	30200 nM (active)
C=CC(=O)N1CCc2ccc(-n3c(=O)ccc4cnc5ccc(-c6cnn(C)c6)cc5c43)cc21	2930 nM (active)
CC(C)N1[N]C(=C2C=c3cc(O)ccc3=N2)c2c(N)ncnc21	10400 nM (active)
C=CC(=O)Nc1cccc(Nc2nc(NC3CCC(N(C)C)CC3)nc3c2ncn3C(C)C)c1 (stereo not given)	414 nM (active)
CN(C)c1ccc(C(=O)NCCCCCCC(=O)NO)cc1	1170 nM (active)
C[C@H]1[C@@H](OC(=O)CCC(=O)O)O[C@@H]2O[C@@]3(C)CC[C@@H]4[C@H](C)CC[C@@H]1[C@@]24OO3	14700 nM (active)
CO[C@@H]1[C@@H](O)[C@H](O)[C@@H](n2c3c(Cl)cccc3c3c4c(c5c6cccc(Cl)c6[nH]c5c32)C(=O)NC4=O)O[C@@H]1CO	1850 nM (active)
O=C(Nc1cc2cc[nH]c2cn1)c1ccccc1	10400 nM (active)
COC1=C2C[C@@H](C)C[C@H](OC)[C@@H](O)[C@@H](C)C=C(C)[C@H](OC(N)=O)[C@@H](OC)C=CC=C(C)C(=O)NC(=CC1=O)C2=O	1310 nM (active)
FC(F)c1nc2ccccc2n1-c1nc(N2CCOCC2)nc(N2CCOCC2)n1	1470 nM (active)
COc1cccc2c1C(=O)c1c(O)c3c(c(O)c1C2=O)C[C@@](O)(C(C)=O)C[C@H]3O[C@H]1C[C@H](N)[C@H](O)[C@H](C)O1	165 nM (active)
C=CCNC1=C2C[C@@H](C)C[C@H](OC)[C@@H](O)[C@@H](C)C=C(C)[C@H](OC(N)=O)[C@@H](OC)C=CC=C(C)C(=O)NC(=CC1=O)C2=O	1170 nM (active)
CCOC(=O)N1CCN([N+]([O-])=NOc2ccc([N+](=O)[O-])cc2C#N)CC1	3690 nM (active)
